Each sequence was assayed against LHFPL4 (assay: pooled miR-30 sensor sort-seq; sequence = guide strand). Details: shRNA.
AGATCTTGTAGACCGTAGCCGT was tested, and the sensor-assay potency score (higher = more potent) was -1.61.
Sequence AAGAGCTGCATCCAGGCGCAGA has a sensor-assay potency score (higher = more potent) of -1.19.
Work on ATCTTGTAGACCGTAGCCGTGT yielded a sensor-assay potency score (higher = more potent) of -0.823.
TAGACCGTAGCCGTGTTGCAGA showed a sensor-assay potency score (higher = more potent) of -0.559.

These sequences were tested against LHFPL5 in the same assay as above. Details: shRNA.
With TAACACATTTCTGAAGCTGGTA the sensor-assay potency score (higher = more potent) was 0.181.
With TATAACAAATTACTTGAACATA the sensor-assay potency score (higher = more potent) was -1.51.
In the case of TAGACTGTGGCCGTGTTGCAGA, the sensor-assay potency score (higher = more potent) is reported as -0.721.
TTGTCTCAGGAGACTGTCCAGT showed a sensor-assay potency score (higher = more potent) of -0.336.
For TTGACGCTGTCGCCGATCCAGT, the sensor-assay potency score (higher = more potent) was -1.35.
Work on AACATAAGTAACACATTTCTGA yielded a sensor-assay potency score (higher = more potent) of -0.109.
With TTCTGGTTGAGTCAGTGTGGGC the sensor-assay potency score (higher = more potent) was -1.68.
In the case of TAGTTGGTATGGTAGATCTTGG, the sensor-assay potency score (higher = more potent) is reported as -1.03.
With TAGTGTTATAATAAAAGGCTTC the sensor-assay potency score (higher = more potent) was -0.225.
TTGAACATAAGTAACACATTTC showed a sensor-assay potency score (higher = more potent) of -0.364.
With TACAGTAGGAGGTCTTGTCTCA the sensor-assay potency score (higher = more potent) was -0.0507.
With TTGCAGATGAAGAACAGGCTGA the sensor-assay potency score (higher = more potent) was 0.379.

The sequences below were run against LHX3 in the same assay as above. Details: shRNA.
TTGAAGTCTTGGAAAGAGCTGA was tested, and the sensor-assay potency score (higher = more potent) was 0.479.
Sequence TTGAAAAAGTCGTCCTTGCAGT has a sensor-assay potency score (higher = more potent) of -0.456.
TTTCATGTCTAGAAATAGCAGC showed a sensor-assay potency score (higher = more potent) of 0.283.
For TTGTCCGACTTGGAGCCGCCGC, the sensor-assay potency score (higher = more potent) was -1.19.
TAGGTCAGAACTGGGTCCGTTC showed a sensor-assay potency score (higher = more potent) of -0.902.
TTGGCAACAGACATCTGTGGGT showed a sensor-assay potency score (higher = more potent) of 0.209.
Sequence TTTGGCAACAGACATCTGTGGG has a sensor-assay potency score (higher = more potent) of -0.246.
In the case of TTGAGACACTTGCTGTGCCAGT, the sensor-assay potency score (higher = more potent) is reported as -0.489.
TTGCAGTAAACGCTCTCCCCTC gave a sensor-assay potency score (higher = more potent) of -0.865.
Sequence TGCACTTGAGACACTTGCTGTG has a sensor-assay potency score (higher = more potent) of -0.126.
In the case of TTTGACTTACACACAGGCCAGC, the sensor-assay potency score (higher = more potent) is reported as -0.684.
ATGAGGTAGAACTCGTCGCCCG gave a sensor-assay potency score (higher = more potent) of -1.34.

What follows are sequences tested against LHX9 in the same assay as above. Details: shRNA.
Sequence TGTCACTACAGTGATAGTGGGA has a sensor-assay potency score (higher = more potent) of 0.281.
In the case of TTCTGAATTTGGCTCGTGCGTT, the sensor-assay potency score (higher = more potent) is reported as -1.08.
Work on TACAGTGATAGTGGGATTGGTC yielded a sensor-assay potency score (higher = more potent) of -0.245.
Work on TTTCATGGTCCGGAGCTGGTGA yielded a sensor-assay potency score (higher = more potent) of -0.253.
TTTCTGGGCAAGCTGCTTGAGG gave a sensor-assay potency score (higher = more potent) of -0.927.
For TTACATTCACAGCACTTCAGGC, the sensor-assay potency score (higher = more potent) was -0.155.
With TAAAGTGGTCGCAGTGCCGGGT the sensor-assay potency score (higher = more potent) was -0.418.
TTGAGGTCCTTGGCATCCGGGT showed a sensor-assay potency score (higher = more potent) of -1.42.
TAGTTTGTGAGGGGCTTCCGGA showed a sensor-assay potency score (higher = more potent) of -1.17.
TGCGTTTTGGAACCAAACCTGC showed a sensor-assay potency score (higher = more potent) of -1.08.
TTAAAGTGGTCGCAGTGCCGGG was tested, and the sensor-assay potency score (higher = more potent) was -1.18.
Sequence TTCCTTCTGAATTTGGCTCGTG has a sensor-assay potency score (higher = more potent) of 0.209.

From the OligoGym collection
Note: reference of the scale not given here.
